Test results as given in PubChem BioAssay.
Calls of active or inactive are those of the source.

How the values were obtained:
Albumin (Bos taurus) = Albumin (Bos taurus) (UniProt P02769); assay: bovine serum albumin binders on microarray, profiling panel, artefact control for SMM control protein annotation, biochemical, small-molecule microarray, Alexa647 label, 635/667 nm fluorescence (AID 1118); settings: BSA-A647 binding, fluorescence 635 nm, higher = more signal;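 also: score merges 667 nm emission intensity and signal-to-noise per printed compound spot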
Sequence of Albumin (Bos taurus) (P02769 whole entry, looked up): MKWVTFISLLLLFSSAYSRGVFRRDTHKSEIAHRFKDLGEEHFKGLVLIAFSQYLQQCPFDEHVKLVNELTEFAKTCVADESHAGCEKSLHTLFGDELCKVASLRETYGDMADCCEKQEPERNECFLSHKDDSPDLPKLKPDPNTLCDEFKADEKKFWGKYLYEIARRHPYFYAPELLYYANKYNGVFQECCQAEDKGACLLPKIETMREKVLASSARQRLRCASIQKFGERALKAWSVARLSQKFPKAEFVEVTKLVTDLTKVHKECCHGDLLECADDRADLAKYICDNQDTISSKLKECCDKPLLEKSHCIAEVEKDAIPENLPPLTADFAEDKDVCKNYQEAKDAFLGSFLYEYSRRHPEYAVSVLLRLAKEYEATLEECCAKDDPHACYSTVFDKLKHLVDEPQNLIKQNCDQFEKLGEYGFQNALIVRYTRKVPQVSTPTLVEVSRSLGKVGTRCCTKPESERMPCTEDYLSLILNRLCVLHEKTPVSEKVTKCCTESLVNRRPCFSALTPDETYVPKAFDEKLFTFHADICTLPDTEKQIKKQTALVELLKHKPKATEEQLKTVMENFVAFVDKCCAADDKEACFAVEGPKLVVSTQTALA

[1] = small-molecule microarray binders of probe aXIP, primary screen, biochemical, NeuroSMM set, 635/667 nm fluorescence (AID 1119); settings: higher = more signal, called active from +8 up or from −8 down;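 also: probe is the protein aXip251-270 applied at 1 µg/mL to compound-printed slides; binding of probe to printed compounds measured as 667 nm fluorescence plus signal to noise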
[2] = small-molecule binders of probe aNOTCH3, primary screen, biochemical, small-molecule microarray, 635/667 nm fluorescence (AID 1120); settings: higher = more signal;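 also: probe is a biotin-tagged antibody raised against NOTCH3 rather than NOTCH3 protein; score merges spot fluorescence near 667 nm with spot signal to noise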
[3] = small-molecule binders of probe aNOTCH2, primary screen, biochemical, small-molecule microarray, 635/667 nm fluorescence (AID 1121); settings: higher = more signal;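 also: score merges feature fluorescence read at 667 nm with its signal to noise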
[4] = target: Carbonic anhydrase 2 (Homo sapiens) (UniProt P00918); assay: CAII small-molecule binders, profiling panel, biochemical, small-molecule microarray, Alexa647-labelled CAII (AID 1122); settings: CAII-A647 binding fluorescence, higher = more signal
[5] = COS7 lysate on small-molecule microarray, probe aHis, 635 nm (AID 1123); settings: COS7 cell lysate, fluorescence, higher = more signal;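 also: z-score combines 667nm fluorescence intensity with signal-to-noise per printed compound spot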
[6] = compound binding in COS7 lysate, probe aLAP1, primary screen, cell lysate, small-molecule microarray (AID 1124); settings: probe aLAP1, fluorescence, higher = more signal;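 also: lysate comes from COS7 cells expressing LAP1 and is applied at 0.3 µg/mL; score merges spot fluorescence near 667 nm with signal-to-noise over triplicate slides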
Sam68 (KHDRBS1) = assay: Sam68 small-molecule binders, primary screen, biochemical, small-molecule microarray, 635 nm fluorescence (AID 1125); settings: small-molecule microarray binding, higher = more signal;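 also: score merges 667 nm channel intensity with signal to noise over triplicate slides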
[7] = test system: Chordin-like protein 2 (CHRDL2); assay: CHRDL2 small-molecule binders, primary screen, biochemical, small-molecule microarray, 635 nm fluorescence (AID 1126); settings: small-molecule microarray binding, fluorescence 635 nm; higher = more signal;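 also: printed compound slides probed with Chrdl2 protein at 4 µg/mL for 1 h at 4 C; score merges 667 nm emission intensity with signal to noise over three replicate slides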
[8] = target: Concanavalin-A (Canavalia ensiformis) (UniProt P02866); assay: ConA small-molecule binders, primary screen, artefact control for SMM control protein annotation, biochemical, small-molecule microarray, Alexa647 label, 635 nm (AID 1127); settings: ConA-A647 binding fluorescence, higher = more signal;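 also: z combines 667 nm emission intensity with signal-to-noise across three replicate slides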
Sequence of Concanavalin-A (Canavalia ensiformis) (P02866 whole entry, looked up): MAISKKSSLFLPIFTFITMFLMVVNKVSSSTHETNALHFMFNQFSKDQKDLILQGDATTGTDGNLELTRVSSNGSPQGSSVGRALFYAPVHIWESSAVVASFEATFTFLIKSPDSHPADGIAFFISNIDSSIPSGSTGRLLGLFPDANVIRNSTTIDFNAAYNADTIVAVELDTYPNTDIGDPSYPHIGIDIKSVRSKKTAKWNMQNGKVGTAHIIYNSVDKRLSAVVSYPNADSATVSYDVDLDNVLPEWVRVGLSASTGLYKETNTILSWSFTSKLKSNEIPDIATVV

Structure (SMILES)	composite z-score (Albumin (Bos taurus))	composite Z-score [1]	composite z-score [2]	composite z-score [3]	composite z-score [4]	composite z-score [5]	composite z-score [6]	composite z-score (Sam68 (KHDRBS1))	composite z-score [7]	composite z-score [8]
O=C1C=C(c2ccccc2)C(=O)c2ccc([C@H]3Oc4ccccc4S(=O)(=O)N4CCC[C@@H]34)cc21	-0.878	0.159 (inactive)	-0.185	-0.161	-0.48	-0.811	-0.534	-1.05	0.594	-0.388
Cc1cc(C)c(C(O)C2C=CC3C(=O)N(c4ccccc4)C(=O)C3N2Nc2ccc(C(C)C)cc2)c(C)c1 (stereo not given)	0.585	0.904 (inactive)	0.331	0.0557	0.712	2.78	0.8	1.29	-0.545	1.18
N#Cc1ccc(C(O)C2C=CC3C(=O)N(c4ccccc4)C(=O)C3N2Nc2ccccc2)cc1 (stereo not given)	1.01	0.115 (inactive)	0.194	0.0675	0.722	1.59	0.736	0.195	-0.111	0.73
CCOC(=O)C[C@H]1[C@H](OC(=O)c2ccc(C(=O)c3ccccc3)cc2)[C@@H](NC(=O)Cc2ccc(OC)cc2)c2cc(OCCCO)ccc2N1C(=O)c1ccccc1	0.585	0.324 (inactive)	0.0203	-0.0877	0.188	0.409	-0.0137	0.428	-0.0656	0.278
O=C1NC(=O)C2C1C=CC(C(O)c1c(F)cccc1Cl)N2Nc1ccc(Cl)cc1Cl (stereo not given)	1.04	0.122 (inactive)	0.525	0.232	0.599	3.11	1.12	0.79	-0.879	0.44
COCCOC(=O)N1C(=O)[C@@]2(c3cc(C#CC4=CCCCC4)ccc31)[C@H](c1ccc(O)cc1)N1[C@H](c3ccccc3)[C@H](c3ccccc3)OC(=O)[C@H]1[C@@H]2C(=O)N1CCN(c2ncccn2)CC1	-1.34	-0.551 (inactive)	-0.345	-0.156	-0.391	-0.147	0.601	-0.535	-1.21	-0.217
CN1C(=O)C2C=CC(C(O)C#Cc3ccccc3)N(Nc3ccccc3)C2C1=O (stereo not given)	1.03	-0.0662 (inactive)	0.405	0.0363	0.663	2.96	0.553	1.35	-0.0655	1.09
CC(C)C(=C=CC[C@H](O)c1cccc(OCCO)c1)C[C@H](O)c1cc(Cl)cc(Cl)c1O	0.773	-0.0673 (inactive)	0.0916	-0.154	0.374	1.14	0.0431	0.801	-0.331	0.943
CC(C)OC(=O)C=C1C[C@@H](c2ccc(C(F)(F)F)cc2)O[C@@H](c2ccc(C(F)(F)F)cc2)O1	0.856	-0.451 (inactive)	-0.102	-0.128	0.717	2.61	0.35	0.886	-0.782	1.09
COC(=O)c1cn(C[C@@H](Cc2ccccc2)NC(=O)N[C@H](CO)CCc2oc(C(C)=O)c(C(=O)OC)c2C(=O)OC)nn1	-0.0181	0.055 (inactive)	0.134	-0.128	0.182	0.5	0.421	1.01	1.15	0.299
COc1ccc([Si](C)(C)[C@H]2[C@H](CCO)O[C@@]3(C(=O)N(Cc4cccc(N5C(=O)COc6ccccc65)c4)c4ccccc43)[C@@H]2C)cc1	0.336	0.0953 (inactive)	-0.0343	0.0425	0.338	0.317	0.232	0.297	0.0083	0.567
COc1cc(OC)c(C(O)C2C=CC3C(=O)N(C)C(=O)C3N2NC(=O)OC(C)(C)C)cc1Br (stereo not given)	0.881	0.182 (inactive)	0.398	0.354	0.584	3.05	0.91	1.3	-0.251	1.09
O=C1O[C@H](c2ccccc2)[C@H](c2ccccc2)N2[C@H]1[C@@H](C(=O)Nc1nc3ccccc3s1)[C@]1(C(=O)Nc3ccccc31)[C@H]2c1ccc(OCCO)cc1	0.471	-0.393 (inactive)	0.23	-0.0895	0.546	0.823	0.328	1.3	0.608	1.12
O=C1OCC=C[C@H]2OC34C=CCN(c5ccc(Cl)cc5)C(=O)[C@H]3N(CCO)C(=O)[C@@H]4[C@@H]12 (stereo not given in full)	-0.212	0.703 (inactive)	-0.306	-0.211	0.903	2.81	0.0653	-0.381	-1.52	-0.606
CC(C)(C)OC(=O)CC[C@]1(C(=O)NCC(O)CO)N=C(c2ccc(OCCCO)cc2)O[C@H]1c1ccccc1 (stereo not given in full)	0.902	0.561 (inactive)	-0.0678	-0.0843	0.873	3.11	0.0605	0.723	-0.852	-0.137
NC(N)=NCCCn1cc(CNC(=O)[C@@H](N)Cc2ccccc2)nn1	0.0958	0.79 (inactive)	0.0126	-0.0279	0.948	0.96	0.155	-0.103	0.57	-0.739
COC(=O)[C@@]1(Cc2ccccc2)[C@H]2c3cc(C(=O)N(C)C)n(CCN4CNCC4=O)c3C[C@H]2CN1C(=O)c1ccccc1	0.984	0.0052 (inactive)	0.571	0.37	0.826	-0.325	1.26	-0.764	-1.16	-1.42

Structure (SMILES)	composite z-score (Albumin (Bos taurus))	composite Z-score [1]	composite z-score [2]	composite z-score [3]	composite z-score [4]	composite z-score [5]	composite z-score [6]	composite z-score (Sam68 (KHDRBS1))	composite z-score [7]	composite z-score [8]
CCC[C@@H]1C[C@@]1(CCC)[C@@H](NC(=O)OCc1ccccc1)c1ccc(-c2ccccc2)cc1	-0.477	0.572 (inactive)	0.112	0.0339	-0.198	0.27	0.643	-0.303	-0.141	-0.914
C=CCOC(=O)[C@H]1[C@@H]2C(=O)O[C@@H](c3ccccc3)[C@@H](c3ccccc3)N2[C@@H](c2ccc(OCCOC(=O)[C@H]3C[C@H]4C(=O)N[C@@H](CC(C)C)C(=O)N4[C@H]3c3cccc(OCCO)c3)cc2)[C@]12C(=O)Nc1ccc(I)cc12	-0.172	0.628 (inactive)	0.233	-0.107	0.518	1.15	0.239	1.32	1.29	1.11
O=C(NCC(F)(F)F)[C@@H]1c2ccccc2C(=O)N(Cc2ccccc2C(F)(F)F)[C@H]1c1ccc(CO)cc1	0.0104	1.89 (inactive)	-0.0824	0.0667	0.758	0.891	0.234	0.163	-0.572	-0.104
C=C(/C(=C/C[C@H](OC(=O)c1ccncc1)c1ccc(CO)o1)c1cc(C(=O)OC)ccc1OC)C(C)C	0.0703	-0.442 (inactive)	-0.0414	-0.116	0.541	1.4	0.285	1.05	0.85	0.557
CO[C@H]1O[C@H](CO)[C@@H](OC(=O)Nc2ccccc2-c2ccccc2)[C@H](OC(=O)Nc2ccc3c(c2)OCO3)[C@H]1OC(=O)Nc1ccc2c(c1)OCO2	0.902	0.806 (inactive)	0.211	-0.103	0.498	2.8	1.11	1.31	0.454	1.06
COCCCNC(=O)[C@@]1(Sc2ccc(C)cc2)CC(=O)N(C2CCCCC2)[C@@H]1c1ccc(CO)cc1	-0.111	-0.513 (inactive)	-0.337	-0.12	0.71	1.62	1.21	-0.281	-0.975	-0.305
Cc1ccc(S[C@]2(C(=O)NCCCN(C)C)CC(=O)N(C3CCCCC3)[C@@H]2c2ccc(CO)cc2)cc1	0.156	0.0469 (inactive)	-0.182	-0.0761	0.228	-0.111	-0.183	-1.01	-1.18	-0.957
C=C(/C(=C/C[C@H](OC(C)=O)c1cccc(OCCO)c1)c1cnc2ccccc2c1)C(C)C	0.195	0.896 (inactive)	0.0701	-0.0859	0.547	0.276	-0.313	0.615	1.05	0.689
Cc1ccc(S[C@]2(C(=O)NCC(F)(F)F)CC(=O)N(Cc3ccccc3C(F)(F)F)[C@@H]2c2ccc(CO)cc2I)cc1	0.88	-0.0127 (inactive)	-0.3	-0.14	0.968	0.616	0.116	-0.486	-1.41	-0.35
COCCOC(=O)N1C(=O)[C@@]2(c3cc(C#CC4=CCCCC4)ccc31)[C@H](C(=O)N1CCCCCCC1)[C@H]1C(=O)O[C@H](c3ccccc3)[C@H](c3ccccc3)N1[C@@H]2c1ccc(O)cc1	0.25	0.0769 (inactive)	0.183	0.103	0.334	2.17	0.147	1.25	0.277	0.622
CCCNC(=O)[C@@H]1c2ccccc2C(=O)N(C(C)C)[C@H]1c1ccc(CO)cc1	-0.342	0.251 (inactive)	-0.0728	-0.0567	0.322	0.113	0.784	0.437	-0.605	0.208
OCC1CC(c2ccccc2)=NO1 (stereo not given)	-0.558	-0.228 (inactive)	-0.185	-0.124	-0.179	-0.53	-0.437	-0.424	0.843	-0.36
COCCCNC(=O)[C@@]1(Cc2ccccc2N=[N+]=[N-])COC(c2ccc(OCCCO)cc2)=N1	0.538	0.889 (inactive)	0.125	-0.0928	0.31	2.27	0.398	1.05	-0.938	1.1
C=CC[C@]1(C(=O)O)COC(c2ccc(OCCCO)cc2)=N1	0.157	0.0512 (inactive)	-0.0967	-0.222	0.969	1.14	0.308	0.343	0.422	-0.427
C=CCN1C(=O)[C@@]2(O[C@@H](CCn3cc([C@H](O)c4ccccc4)nn3)[C@H]([Si](C)(C)c3ccc(OC)cc3)[C@H]2C)c2cc(N3CCC3=O)ccc21	0.292	0.346 (inactive)	-0.132	-0.189	0.489	0.901	0.249	0.636	0.163	0.0967
CC(=O)NCCCC[C@@H]1NC(=O)[C@H]2C[C@@H](C(=O)NCCCC[N+](C)(C)C)[C@@H](c3cccc(OCCO)c3)N2C1=O	-1.1	2.16 (inactive)	0.204	-0.0974	0.704	1.75	1.16	0.719	1.49	1.1
